# Rows were chosen to be rich in hits. Some 19% of all compounds tested hit in one or more screens of this group.
# TDP1 cell noCPT: qHTS for Inhibitors of human tyrosyl-DNA phosphodiesterase 1 (TDP1): qHTS in cells in absence of CPT; DT40 Tdp1-/- hTDP1 cells, no CPT, ATP luminescence, 48 h; Potency, µM (highest dose often 46.2 µM), without a hit: top-dose activity change, negative = growth inhibition, most hits filed as inhibitors; 420,000 compounds, 15% hits; note: potency is the fitted concentration of half-maximal effect; nearly all actives have a fitted effect of over 55% in size
#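 Seeded 400 DT40-hTDP1 cells/well (vehicle DMSO, no 20 nM CPT); pinned compounds; ≥48 hr at 37 °C; CellTiter-Glo luminescence as viability measure.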
# IL-1B inflam inh: blocks inflammasome-driven IL-1 beta release; THP-1 LPS/ATP IL-1B secretion, AlphaLISA, 16 h; stronger effect = lower value; activity change, % at 57.5 µM; 360,000 compounds, 4.7% hits; in the data active = activity change below about -50%; inconclusive = mostly about -30% to -49%
#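 Secreted IL-1B measured by AlphaLISA bead assay after 16 h compound exposure of THP-1 cells; compounds (final up to 57.5 uM) added 1 h before LPS (250 ng/mL) and ATP (1.25 mM) stimulation; lower signal means less secretion.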
# HT1080-NT tox: kills 2HG-producing HT-1080-NT fibrosarcoma cells. HT-1080-NT fibrosarcoma viability, CellTiter-Glo ATP luminescence, 48 h. Potency, µM (series often up to 46.1 µM), for inactives: at the top dose activity, negative = less viability, actives largely listed as cytotoxic. 360,000 compounds, 1.6% hits;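 note: NT is the 2HG producing partner of a matched IDH1 knockdown line; potency is the fitted concentration of half-maximal effect; 0% = DMSO-treated cells and -100% = media-only wells without cells; nearly all actives have a fitted effect of over 55% in size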
#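 A 48-hour cytotoxicity screen used HT-1080-NT cells plated 2 hours before compound delivery. ATP-based CellTiter-Glo luminescence measured viability, normalized to DMSO and no-cell controls.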
# TDP1 cell CPT: growth inhibition of DT40 Tdp1-/-;hTDP1 cells with camptothecin (screen for TDP1 inhibitors); chicken DT40 Tdp1-/-;hTDP1 cells + 20 nM CPT, ATP luminescence, 48 h; Potency, µM (doses to about 46.2 µM), inactives show at the top dose activity change, negative = growth inhibition, actives largely listed as inhibitors; AID 686979; 420,000 compounds, 12% hits; note: potency is the fitted concentration of half-maximal effect; nearly all actives have a fitted effect of over 55% in size
#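 Cell growth measured by CellTiter-Glo luminescence after a minimum 48 h, 37 C compound exposure with 20 nM CPT in Tdp1-knockout DT40 cells stably expressing hTDP1, seeded 400/well; qHTS titration format.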
# HT1080 IDH1KD tx: toxicity to HT-1080 IDH1 knockdown cells (counter line) | 360,000 compounds, 2% hits | HT-1080 IDH1 knockdown viability, ATP luminescence, 48 h | Potency, µM (titrated, usually from 46.1 µM), without a hit: at the top dose activity, negative = toxicity, usual class: cytotoxic;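 note: potency is the fitted concentration of half-maximal effect; 0% = DMSO wells and -100% = cell-free medium wells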
#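 Using the IDH1-knockdown HT-1080 line run in the same batch and compound series as the NT line, viability after 48 h at 37 °C was determined by CellTiter-Glo luminescence and expressed as % activity.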
# * = called active by the depositor; i = inactive; ? = inconclusive; nt = not tested or not shown; [ ] = remark or other dose. Unless noted, calls come from the whole dose curve; as a rule, active = well fitted curve in the direction sought with a large enough effect; inconclusive = small, poorly fitted or top-dose-only effect, or another doubt; inactive = no such curve, though single readings can be large; an effect the other way counts as inactive or inconclusive. Unless noted, % is set by controls: 0 for no effect and ±100 for the full control effect.
SMILES,TDP1 cell noCPT,IL-1B inflam inh,HT1080-NT tox,TDP1 cell CPT,HT1080 IDH1KD tx
CCCc1ccc(C(=O)NNc2cc(Cl)ccc2Cl)cc1,23µM*,?,?,?,?
Cc1ccc(C)c(NC(=O)CCc2nc3cccnc3n2Cc2cccs2)c1,21µM*,nt,nt,18µM*,nt
CCCCC1CC2=C(C(=O)OC(C)(C)O2)C(c2cccc3ccccc23)O1 (stereo not drawn),23µM*,-23,?,?,?
CC(C)c1ccc(Nc2nc(N3CCOCC3)nc(N3CCOCC3)n2)cc1,18µM*,-8,1%,18µM*,1%
COc1ccc(N(CC(=O)Nc2cccc(N(C)S(C)(=O)=O)c2)S(=O)(=O)c2ccccc2)cc1Cl,21µM*,-1,-17%,10µM*,-2%
CCOC(=O)C1CCN(C(=O)c2ccc3c(c2)sc2nc(-c4ccc(C)cc4)cn23)CC1,?,nt,nt,-27%,nt
O=C(Nc1cccc(Cl)c1)N1CCCCCC1,-3%,-1,4%,-1%,3%
CCN1C[C@@H]2[C@@H]3C(=O)N(C)C(=O)[C@@H]3[C@](CC)(C(=O)OC)N2C1=NC,7%,3,14%,7%,12%
N/C(Cc1ccc([N+](=O)[O-])cc1)=N\OC(=O)C(c1ccccc1)c1ccccc1,-27%,?,18µM*,?,?
CCCNC(=O)c1cc(C2CCCN(S(=O)(=O)c3cccc4cccnc34)C2)on1 (stereo not drawn),?,23,0%,16µM*,12%
O[C@@H]1CN(C2CCCCC2)CC[C@H]1N1CCN(CCc2ccccc2)CC1,?,-2,-25%,1%,-28%
CC1CCN(C(=O)COC(=O)Cn2cnc3ccccc32)CC1,-15%,5,8%,-22%,0%
COc1ccc(NC(=O)c2cccc3c(-c4ccc(O)c(OC)c4)coc23)cc1,18µM*,-1,?,?,?
Cc1ccsc1C(=O)Nc1ccc(F)c([N+](=O)[O-])c1,?,?,0%,-8%,-4%
COc1ccc(-c2nnc(SC(C)C(=O)NCc3ccc4c(c3)OCO4)n2Cc2ccco2)cc1 (stereo not drawn),15µM*,-14,-1%,?,-7%
CS(=O)(=O)N1CCN(c2nc(-c3cccs3)nc3ccccc23)CC1,11µM*,nt,-24%,16µM*,-22%
Cc1ccc(-c2nnc(N3CCC(C)CC3)c3ccccc23)cc1C,9.2µM*,-95*,?,6.5µM*,29µM*
COc1cc(=O)n2c(c1C(=O)NC(C)c1ccco1)CCN(Cc1ccccc1Cl)CC2 (stereo not drawn),-23%,nt,nt,2%,nt
Cc1ccc(C(=O)NC2c3ccccc3-c3ccccc32)cc1,3.7µM*,14,?,2.9µM*,2.6µM*
O=C(NCCCN1CCOCC1)c1ccc2c(c1)N(Cc1ccc(F)cc1)CCS2,?,-5,-13%,16µM*,?
CCN(CC)CC(O)Cn1c2ccccc2c2ccccc21 (stereo not drawn),?,?,-22%,-4%,-17%
Cc1ccc(NS(=O)(=O)c2ccc(-n3cccn3)cc2)cc1F,-19%,-3,-6%,?,-26%
CCc1ccc(N2C(=O)c3sc4nnc(-c5ccccc5)c(=O)n4c3C2=O)cc1,13µM*,38,1%,12µM*,-9%[9.24 µM]
COc1ccc(CNc2ncnc3cc(OC)c(OC)cc23)cc1OC,-5%,54,-3%,4%,-10%
Cc1ccc(CNC(=O)c2c(O)nc3cc(C)ccn3c2=O)cc1,-5%,nt,nt,-6%,nt
SMILES,TDP1 cell noCPT,IL-1B inflam inh,HT1080-NT tox,TDP1 cell CPT,HT1080 IDH1KD tx
COc1ccc(CNc2cc(-c3ccccc3Cl)ncn2)c(OC)c1,-11%,nt,nt,?,nt
COc1ccc(NC(=O)C[C@H]2C(=O)N(c3ccccc3)C[C@@H]2CSC)cc1,?,-28,3%,0%,2%
Nc1ccc(C(=O)N/N=C/c2cn(Cc3ccccc3)c3ccccc23)cc1,-19%,i,-17%,-10%,?
O=[N+]([O-])c1cccc(/C=N/Nc2nc(NCc3ccccc3)nc(N3CCOCC3)n2)c1O,?,180,?,13µM*,?
Cc1ccc(NC(=O)CSCC(=O)Nc2cccc(S(=O)(=O)N3CCCCCC3)c2)cc1,?,-21,-19%,21µM*,?
Cc1ccc2c(c1)oc(=O)n2CC(=O)c1ccccc1,0%,-24,26%,6%,-2%
CCN1c2ccccc2-c2nc3ccccc3n2C1c1ccccn1 (stereo not drawn),16µM*,-17,-8%,?,-13%
Cc1cccc(OCc2nc3ccccc3c(=O)n2N)c1,29µM*,-23,5%,?,18%
CCc1nc2ccc(C(=O)Nc3ccc(OC)c(OC)c3)cn2c1N(C)CCC(C)C,?,?,16%,?,17%
O=C1NC(Cc2ccccc2)c2nc3cc(Cl)ccc3c(=O)n2-c2ncccc21 (stereo not drawn),?,-14,1%,?,-3%
C[C@@H]1CN([C@@H](C)CO)S(=O)(=O)c2ccc(-c3cccc(C#N)c3)cc2O[C@@H]1CN(C)C(=O)c1ccc(F)cc1,21µM*,-26,26%,?,-28%
CN(C)CCNc1ncnc2c1ncn2[C@H]1CN(Cc2ccncc2)C[C@@H](CO)O1,2%,21,17%,0%,0%
Cc1cc(NC(=O)c2ccccc2)ccc1NC(=O)Cc1ccccc1,-3%,-8,15%,2%,14%
CCOc1ccc(NC(=O)CN2CCN(CC(=O)Nc3cccc(F)c3)CC2)cc1,-22%,14,-11%,?,-1%
CCCCN1CC(O)=C(c2nc(-c3ccc(Cl)cc3)cs2)C1=N,-17%,19,0%,-13%,5%
CN(C)CCn1c(C(=O)O)cc2ccccc21,-3%,11,-1%,-4%,-6%[9.24 µM]
Cc1ccc2[nH]c3c(c2c1)CCCC3=O,5%,0,-7%,-5%,-6%
O=S(=O)(Cc1ccccc1)C1CCCCC1O (stereo not drawn),4%,31,6%,6%,17%

# Assay outcomes deposited in PubChem BioAssay by National Center for Advancing Translational Sciences (NCATS).
